# Results published in PubChem BioAssay (Tox21).
# Values without a mark were called inactive. Records with an inconclusive call do not appear. A call without a number means that no potency is given here. Active and inactive are the calls of the source. Unless noted, calls come from the whole dose curve; as a rule, active = well fitted curve in the direction sought with a large enough effect in the repeat runs; inconclusive = weak or mixed curves; inactive = no such curve, though single readings can be large; an effect the other way counts as inactive or inconclusive.
# Tests used:
# [1] = qHTS assay to identify small molecule agonists of the hypoxia (HIF-1) signaling pathway - cell viability counter screen (AID 1224844; calls by dose curve; note: nearly all actives have a fitted effect of over 50% in size; note: potency is the fitted concentration of half-maximal effect)
# Summary of the method: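 Luminescent ATP content (CellTiter-Glo, 30 min, room temperature) served as the viability measure in HRE-bla ME-180 cells exposed to compounds for 17 hrs in low-serum medium (0.5% dialyzed FBS).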
# [2] = qHTS assay to identify small molecule agonists of H2AX (AID 1224845; active = well fitted activation curve with a large enough effect in the signal ratio in the repeat runs, not every such curve was filed as active; the % refers to the signal ratio; note: potency is the fitted concentration of half-maximal effect)
# Summary of the method: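 Phospho-H2AX Ser139 measured by HTRF (ex 320 nm; em 665 and 620 nm) after 24 hr antibody incubation. Compounds, 15 concentrations, 0.76% DMSO, were applied to CHO-K1 cells for 3hr at 37C before lysis.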
# [3] = qHTS assay to identify small molecule agonists of the hypoxia (HIF-1) signaling pathway (AID 1224846; active = well fitted activation curve with a large enough effect in the signal ratio in the repeat runs, not every such curve was filed as active; the % refers to the signal ratio)
# Summary of the method: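 Measured by blue/green FRET after loading CCF4-AM: beta-lactamase expressed from a hypoxia response element in ME-180 cells. Test agents were delivered in DMSO and left 17 hrs; cells had been plated 5 hrs earlier in low-serum (0.5% dialyzed FBS) medium.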
# [4] = qHTS RealTime-Glo MT Cell Viability Assay in HEK293 cells - 32 hour (AID 1224868); note: top concentration of the series differs between compounds; nearly all actives have a fitted effect of over 50% in size
# Summary of the method: (§1)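 Cells + reagent dispensed (600 cells/well, HEK293) → 5 h at 37 C/5% CO2 → 23 nL compound in DMSO pinned → 40 h at 37 C → luminescence read at 0, 8, 16, 24, 32, 40 h.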
# [5] = A CellTox Green Cytotoxicity Assay to monitor cytotoxicity in HEK293 cells - 0 hour (AID 1224869); note: nearly all actives have a fitted effect of over 50% in size
# Summary of the method: (§2)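 Each value comes from one timepoint of a single continuous run in which HEK293 cells with CellTox Green were exposed to compound for up to 40 h at 37 C, dye fluorescence rising with cell death.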
# [6] = qHTS RealTime-Glo MT Cell Viability Assay in HepG2 cells - 40 hour (AID 1224870); note: nearly all actives have a fitted effect of over 50% in size
# Summary of the method: (§3)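 Real-time viability: cells seeded at 600 per well together with NanoLuc and cell-permeant prosubstrate, compounds added after 5 h incubation. Luminescence tracked at 0, 8, 16, 24, 32 and 40 h of exposure.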
# [7] = A CellTox Green Cytotoxicity Assay to monitor cytotoxicity in HEK293 cells - 40 hour (AID 1224871); note: nearly all actives have a fitted effect of over 45% in size; note: potency is the fitted concentration of half-maximal effect
# Summary of the method: as §2
# [8] = qHTS RealTime-Glo MT Cell Viability Assay in HEK293 cells - 16 hour (AID 1224872)
# Summary of the method: as §1
# [9] = qHTS RealTime-Glo MT Cell Viability Assay in HepG2 cells - 8 hour (AID 1224873); note: nearly all actives have a fitted effect of over 55% in size
# Summary of the method: as §3
# [10] = A CellTox Green Cytotoxicity Assay to monitor cytotoxicity in HEK293 cells - 24 hour (AID 1224875); note: series mostly up to about 77 µM; nearly all actives have a fitted effect of over 45% in size
# Summary of the method: as §2
# [11] = qHTS RealTime-Glo MT Cell Viability Assay in HepG2 cells - 32 hour (AID 1224877); note: nearly all actives have a fitted effect of over 55% in size
# Summary of the method: (§4)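 Real-time, nonlytic viability: 600 HepG2 cells/well mixed with NanoLuc enzyme plus prosubstrate; 5 h settle, compound (DMSO) added by pintool; luminescence monitored over 40 h at 37 C.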
# [12] = A CellTox Green Cytotoxicity Assay to monitor cytotoxicity in HepG2 cells - 24 hour (AID 1224878); note: nearly all actives have a fitted effect of over 45% in size
# Summary of the method: (§5)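 Continuous culture of HepG2 cells with a membrane-impermeant DNA dye; rising fluorescence marks dead cells. Compound exposure lasted up to 40 h at 37 C, with reads every 8 h from 0 h.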
# [13] = A CellTox Green Cytotoxicity Assay to monitor cytotoxicity in HepG2 cells - 40 hour (AID 1224879); note: nearly all actives have a fitted effect of over 40% in size
# Summary of the method: as §5
# [14] = qHTS assay to identify small molecule agonists of H2AX - cell viability counter screen (AID 1224847; calls by dose curve; note: top concentration of the series differs between compounds; nearly all actives have a fitted effect of over 30% in size)
# Summary of the method: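 Compounds tested at 15 concentrations were incubated 3 hr at 37C with wild-type CHO-K1 cells; cellular ATP-based luminescence (CellTiter-Glo) indicated viability.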
# [15] = qHTS RealTime-Glo MT Cell Viability Assay in HEK293 cells - 40 hour (AID 1224874); details: RealTime-Glo luminescence; max response: stronger effect = lower value; note: nearly all actives have a fitted effect of over 50% in size
# Summary of the method: (§6)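 qHTS format; HEK293 cells with NanoLuc/prosubstrate reagent, 37 C/5% CO2 for 5 h pre-dosing; compounds 23 nL in DMSO; luminescence at each time point reflects viable cells.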
# [16] = A CellTox Green Cytotoxicity Assay to monitor cytotoxicity in HepG2 cells - 16 hour (AID 1224876); note: nearly all actives have a fitted effect of over 45% in size
# Summary of the method: as §5
# [17] = qHTS RealTime-Glo MT Cell Viability Assay in HEK293 cells - 0 hour (AID 1224880); note: nearly all actives have a fitted effect of over 45% in size; note: potency is the fitted concentration of half-maximal effect
# Summary of the method: as §6
# [18] = qHTS RealTime-Glo MT Cell Viability Assay in HepG2 cells - 24 hour (AID 1224867); note: nearly all actives have a fitted effect of over 50% in size
# Summary of the method: as §4
# [19] = qHTS assay to identify small molecule antagonists of the estrogen related receptor (ERR) signaling pathway from Tox21 library (AID 1224848); note: nearly all actives have a fitted effect of over 50% in size
# Summary of the method: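 Reading was by luminescence 30 min after ONE-Glo addition. Before that, ERR cells at 2,000 per well had rested 6 h at 37 C/5% CO2 and then received pin-tooled compounds in DMSO for 18 h at 37 C.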
# [20] = qHTS assay to identify small molecule agonists of the estrogen related receptor (ERR) signaling pathway from Tox21 library (AID 1224849; calls by dose curve; note: nearly all actives have a fitted effect of over 15% in size)
# Summary of the method: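 We plated ERR reporter cells, waited 6 h, added compounds in DMSO by pin tool and incubated them 18 h at 37 C. ONE-Glo was then added and luminescence read after 30 min.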
Compound,Potency [1],Potency [2],outcome [3],Potency [4],outcome [5],Potency [6],Potency [7],Potency [8],outcome [9],outcome [10],Potency [11],outcome [12],Potency [13],outcome [14],max response [15],outcome [16],Potency [17],outcome [18],Potency [19],outcome [20]
CNCCO,inactive,inactive,inactive,inactive,inactive,inactive,inactive,inactive,inactive,inactive,inactive,inactive,inactive,–,–,–,–,–,–,–
CCNS(=O)(=O)c1ccc(C)cc1,inactive,inactive,inactive,inactive,inactive,inactive,–,inactive,inactive,inactive,inactive,inactive,inactive,inactive,0.516%,inactive,–,–,–,–
O=C(O)CCCC[P+](c1ccccc1)(c1ccccc1)c1ccccc1,inactive,inactive,inactive,inactive,inactive,inactive,inactive,–,inactive,inactive,inactive,–,–,inactive,-10.4%,–,inactive,–,–,–
c1ccc(Cc2ccccc2)cc1,inactive,inactive,inactive,inactive,inactive,–,34.7 µM (active),inactive,–,inactive,inactive,inactive,inactive,inactive,-0.7%,inactive,inactive,inactive,–,–
C=CCOCC(O)CO (stereo not drawn),inactive,inactive,inactive,inactive,inactive,–,–,inactive,inactive,–,inactive,–,–,–,16.5%,–,inactive,inactive,–,–
Cc1nc2ccc(CN(C)c3ccc(C(=O)N[C@@H](CCC(=O)O)C(=O)O)s3)cc2c(=O)[nH]1,inactive,619 nM (active),inactive,inactive,inactive,–,inactive,inactive,inactive,inactive,inactive,inactive,–,inactive,–,inactive,–,inactive,–,–
Cc1ccc(-c2ccccc2C#N)cc1,inactive,inactive,inactive,inactive,inactive,inactive,inactive,inactive,inactive,inactive,inactive,inactive,inactive,inactive,1.26%,inactive,inactive,–,–,–
CC(=O)c1ccc2ccccc2c1,inactive,inactive,inactive,inactive,inactive,–,inactive,inactive,inactive,inactive,inactive,–,–,inactive,8.54%,–,–,inactive,–,–
CCCC(=O)O[C@]1(C(=O)CC)CC[C@H]2[C@@H]3CCC4=CC(=O)CC[C@]4(C)[C@H]3[C@@H](O)C[C@@]21C,19 µM (active),inactive,inactive,–,inactive,–,inactive,inactive,inactive,inactive,inactive,inactive,inactive,inactive,–,–,12 µM (active),inactive,–,–
NS(=O)(=O)Cc1noc2ccccc12,inactive,inactive,–,inactive,inactive,inactive,inactive,–,inactive,inactive,inactive,inactive,inactive,inactive,1.21%,inactive,inactive,inactive,inactive,inactive
CC(=O)NC(=O)c1ccccc1O,inactive,inactive,inactive,inactive,inactive,inactive,inactive,inactive,inactive,inactive,–,inactive,–,inactive,7.94%,inactive,inactive,–,–,–
COC(=O)Nc1ccc(Cl)c(Cl)c1,inactive,inactive,inactive,–,inactive,inactive,inactive,–,inactive,inactive,inactive,inactive,inactive,inactive,-27.2%,inactive,inactive,–,–,–
CCCCOC(=O)CCC(C)=O,inactive,inactive,inactive,inactive,inactive,inactive,inactive,inactive,inactive,inactive,inactive,inactive,–,–,-4.42%,inactive,inactive,inactive,–,–
C[N+]1(C)CCCC(OC(=O)C(O)(c2ccccc2)c2ccccc2)C1 (stereo not drawn),inactive,inactive,–,inactive,inactive,inactive,inactive,–,inactive,inactive,inactive,inactive,inactive,inactive,-4.47%,inactive,inactive,inactive,inactive,inactive
CCCCCCCCN1CCCC1=O,inactive,inactive,inactive,inactive,inactive,inactive,inactive,inactive,inactive,inactive,inactive,inactive,inactive,–,-3.59%,–,inactive,inactive,inactive,inactive
C[C@@H]1CCC[C@H](C)N1,inactive,inactive,–,inactive,inactive,inactive,inactive,inactive,inactive,inactive,inactive,inactive,–,inactive,0.353%,–,inactive,inactive,inactive,inactive
